Hits are enriched below; roughly 4.6% of the tested compounds scored in any of these assays.
V-ATPase pH: regulators of yeast V-ATPase proton pumping, primary screen, pHLuorin cytosolic pH fluorescence. S. cerevisiae. response, % at 10 µM. 350,000 compounds, 0.37% hits; in the data active means response mostly above about 7.3%, no sharp cut-off; inactive means mostly below about 5.4%; further: actives read high
PfHsp90 yeast 2: growth inhibition of PfHsp90-expressing yeast, primary screen, antimalarial PfHsp90 inhibitor project, S. cerevisiae, BacTiter-Glo luminescence, single point, set 2; 310,000 compounds, 0.32% hits; AID 504621, 2011; BacTiter-Glo ATP, 48 h; yeast lacking PDR1 and PDR3 efflux regulators; inhibition, % at 9.4 µM;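 active means every replicate shows inhibition above about 80%, whatever the replicate mean, limit read from the data; inconclusive means mean inhibition reaches the set limit but some replicate falls short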
tim23-1 inh: growth inhibitors of tim23-1 mutant yeast, primary screen, luminescence, uHTS | S. cerevisiae tim23-1 growth, BacTiter-Glo luminescence, 24 h | inhibition, % at 20 µM | 330,000 compounds, 1.3% hits | AID 463212, 2010;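 active means growth inhibition of the mutant yeast at or above 50%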;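 further: temperature-sensitive mutant grown at 25 °C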
SKKanGAS inh: S. pyogenes SKKanGAS growth inhibitors in kanamycin, primary screen, streptokinase expression inhibitor project, SKKanGAS strain, BacTiter-Glo luminescence; 6 h; inhibition, % at 7.5 µM; 300,000 compounds, 1.3% hits;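 active means mean replicate score, as percent of positive control median, at least 50; inconclusive means mean below 50 but one replicate at or above 50; inactive means mean and every replicate below 50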;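 further: strain carries kanamycin resistance gene driven by streptokinase promoter and grows in 40 µg/ml kanamycin; loss of luminescence reflects streptokinase promoter inhibition or plain growth inhibition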
tim10-1 inh: growth inhibitors of tim10-1 mutant yeast, primary screen, luminescence, uHTS | S. cerevisiae tim10-1 ts strain growth, BacTiter-Glo, 24 h | inhibition, % at 20 µM | 330,000 compounds, 2.2% hits;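 active means inhibition of at least 40%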;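 further: mutant grown at 25 °C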
TIM10 inh: growth inhibitors of isogenic TIM10 control yeast, primary screen, counter-screen for tim10-1 yeast inhibitor project, luminescence, uHTS | S. cerevisiae TIM10 strain growth, BacTiter-Glo luminescence, 24 h | inhibition, % at 10 µM | 330,000 compounds, 1.4% hits;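 active means inhibition of 40% or more at the single tested concentration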;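 further: wild-type TIM10 isogenic control strain grown at permissive 25 °C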
tim10-1 confirm: growth inhibitors of tim10-1 mutant yeast, confirmation, single concentration, luminescence, S. cerevisiae | shares compounds with tim10-1 inh | inhibition, % at 20 µM | S. cerevisiae tim10-1 ts strain growth, BacTiter-Glo, 24 h | 7,400 compounds, 56% hits;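 active means inhibition of yeast growth at or above a set limit in either of two repeat tests at 20 µM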;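 further: tim10-1 mutant grown at permissive 25 °C to find synthetic lethal compounds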
TIM10 conf: growth inhibitors of wild-type TIM10 yeast, confirmation, counter-screen for tim10-1 synthetic lethality project, single concentration, luminescence, S. cerevisiae; inhibition, % at 10 µM; shares compounds with TIM10 inh; S. cerevisiae tim10 strain growth, BacTiter-Glo luminescence, 24 h; 4,600 compounds, 63% hits;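 active means inhibition of yeast growth at or above a set limit in either of two replicates at 10 µM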; further: this counterscreen used the strain with wild-type TIM10
tim23-1 confirm: tim23-1 mutant yeast growth inhibitors, confirmation, luminescence, single concentration; shares compounds with tim23-1 inh; S. cerevisiae tim23-1 growth, BacTiter-Glo luminescence, 24 h; inhibition, % at 20 µM; 4,400 compounds, 83% hits; AID 463218, 2010;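 active means inhibition above about 39% in either of two replicate wells at 20 µM, limit read from the data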;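 further: temperature-sensitive tim23-1 mutant grown at 25 °C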
Large screens that a line does not name were inactive (follow-up assays come after a bar, where shown); ! = not active in a repeat.

CN(CC(=O)O/N=C(\N)c1ccccn1)S(=O)(=O)c1ccccc1	none
CC(C)Cc1nc2oc3c(Cl)ncnc3c2c2c1CCC2	tim23-1 inh 55, tim10-1 inh 50 | tim10-1 confirm 36 | tim23-1 confirm 55
C#CCOCCOCCOCCNc1nc(N2CCOCC2)nc(N2CCN(C(=O)CCCCCCCCCCNC(=O)[C@H](CO)n3cc(CCCCCN)nn3)CC2)n1	none (no result: SKKanGAS inh)
O=C(NC(C(=O)N/N=C/c1cccc2ccccc12)c1n[nH]c(=O)c2ccccc12)c1ccccc1 (stereo not drawn)	none
O=C(Nc1cccc(Cl)c1)c1cc(N=Nc2ccc([N+](=O)[O-])cc2Cl)ccc1O	tim23-1 inh 71, tim10-1 inh 70 | tim10-1 confirm 60 | tim23-1 confirm 78
CCNC(=S)NNC(=O)c1cccn(Cc2ccc(Cl)cc2Cl)c1=O	none (no result: PfHsp90 yeast 2)
O=C(COc1ccc(F)cc1)Nc1nnc(S(=O)(=O)N2CCCC2)s1	none
COc1ccc(C(=O)/C=C/Sc2nc3ccccc3o2)cc1	tim23-1 inh 75, tim10-1 inh 50 | tim10-1 confirm 38 | tim23-1 confirm 66
CC1=CC(C)(C)N(C(=O)CN2C(=O)c3ccccc3C2=O)c2ccccc21	tim23-1 inh 60, tim10-1 inh 43, TIM10 inh 40 | tim10-1 confirm inactive | TIM10 conf inactive | tim23-1 confirm 51
COc1ccc(N(C)S(=O)(=O)c2cccc(C(=O)Nc3nnc(C)s3)c2)cc1	none (no result: SKKanGAS inh)
Cc1cccc(C)c1NS(=O)(=O)c1ccc(-c2cnc(C3CC3)o2)cc1	tim23-1 inh 71, tim10-1 inh 54 | tim10-1 confirm 32 | tim23-1 confirm 63
CC(=O)Oc1ccc([C@@H]2COc3c(ccc4c3C=CC(C)(C)O4)C2)c(OC(C)=O)c1	none
COc1ccc(CCNC(=S)NC(=O)c2ccccc2)cc1OC	tim23-1 inh 55.8, tim10-1 inh 48.1, TIM10 inh 53.1 | tim10-1 confirm 39.2 | TIM10 conf 31.1 | tim23-1 confirm 43.9
O=C1C=C(c2ccc(-c3ccccc3)cc2)C[C@@H](c2ccc(F)cc2)C1	none (no result: SKKanGAS inh)
CC(=O)Oc1ccc(/C(C)=N\N2CCN(Cc3ccc(Cl)cc3)CC2)cc1	none
COc1ccccc1OCC(=O)N/N=C(\C)c1ccc2ccccc2c1	none (no result: PfHsp90 yeast 2, tim23-1 inh, SKKanGAS inh, tim10-1 inh, TIM10 inh)
CCOC(=O)c1ccc(NC(=S)Nc2ccc(C)cc2)cc1	none
Cc1cc(-c2n[nH]c(=S)n2/N=C/C(Cl)=C/c2ccccc2)n[nH]1	tim23-1 inh 54, tim10-1 inh 51, TIM10 inh 54 | tim10-1 confirm 47 | TIM10 conf inactive | tim23-1 confirm 48
CC1(C)COC(c2cc([N+](=O)[O-])ccc2Cl)=N1	none
O=C1/C(=C/c2cccc([N+](=O)[O-])c2)CSc2ccc(Cl)cc21	none
COC(=O)c1sc(-c2ccc(Cl)cc2)cc1N	none
N/C(=N\OC(=O)c1cccs1)C1(c2ccc(Cl)cc2Cl)CC1	tim23-1 inh 74.3, tim10-1 inh 50.0, TIM10 inh 65.8 | tim10-1 confirm 44.7 | TIM10 conf 76.2 | tim23-1 confirm 73.3
COc1cc(C(=S)N2CCOCC2)cc(OC)c1OC(=O)c1ccccc1[N+](=O)[O-]	none
Cc1cccc(NC(=O)/C(C#N)=C/c2ccccc2Cl)n1	tim23-1 inh 71, tim10-1 inh 52, TIM10 inh 42 | tim10-1 confirm inactive | TIM10 conf 32 | tim23-1 confirm 62
COc1cc(-c2nc(-c3ccccc3)c(-c3ccc(F)cc3)[nH]2)cc2c1OCO2	none
CC1(C)CC(NS(=O)(=O)c2ccc(C(C)(C)C)cc2)CC(C)(C)N1	none
O=C(Oc1ccccc1C(=S)N1CCOCC1)c1ccc([N+](=O)[O-])cc1[N+](=O)[O-]	tim23-1 inh 53.8, tim10-1 inh 56.4, TIM10 inh 45.1 | tim10-1 confirm 48.5 | TIM10 conf 48.7 | tim23-1 confirm 52.0
COc1cc2c(cc1OC)CN(C(=O)/C=C/c1ccccc1[N+](=O)[O-])CC2	none
CC(/C=N/n1c(COc2ccccc2)n[nH]c1=S)=C\c1ccccc1	tim23-1 inh 51, tim10-1 inh 43 | tim10-1 confirm inactive | tim23-1 confirm 50
O=CN(Cc1nc2ccccc2[nH]1)c1ccc(C(=O)O)cc1	none (no result: tim23-1 inh, SKKanGAS inh, tim10-1 inh, TIM10 inh)
CC1=NN(C(N)=S)C(=O)C1N=Nc1cccc(Cl)c1C (stereo not drawn)	tim23-1 inh 57, tim10-1 inh 43 | tim10-1 confirm 43 | tim23-1 confirm 62
O=C(C1=C(O)/C(=C/c2ccc(O)cc2)CCC1)C(F)(F)F	tim23-1 inh 51.8, tim10-1 inh 49.7 (no result: SKKanGAS inh) | tim10-1 confirm inactive | tim23-1 confirm 58.8
C=CCNC(=O)/C(C#N)=C/c1cn(-c2ccccc2)nc1-c1ccc(OC)c([N+](=O)[O-])c1	none (no result: tim23-1 inh, tim10-1 inh, TIM10 inh)
CC(Oc1ccc(Cl)cc1Cl)C(=O)NC1=NN(c2ccccc2)C(=O)C1 (stereo not drawn)	tim23-1 inh 61, SKKanGAS inh 94, tim10-1 inh 52 (no result: PfHsp90 yeast 2) | tim10-1 confirm 33 | tim23-1 confirm inactive
CCC(/C=C1\Sc2ccc(OC)cc2N1CCO)=C\c1sc2ccc(OC)cc2[n+]1CCO	tim23-1 inh 64, tim10-1 inh 62, TIM10 inh 49 (no result: SKKanGAS inh) | tim10-1 confirm 49 | TIM10 conf inactive | tim23-1 confirm 53
N/C(Cc1ccc([N+](=O)[O-])cc1)=N\OC(=O)c1ccccc1F	tim23-1 inh 58.9, tim10-1 inh 71.7, TIM10 inh 64.1 | tim10-1 confirm 71.5 | TIM10 conf 52.3 | tim23-1 confirm 54.2
COC(=O)c1c(NC(=O)c2ccc(C(=O)c3ccccc3)cc2)sc2c1CC(C)(C)NC2(C)C	none (no result: PfHsp90 yeast 2, tim23-1 inh, SKKanGAS inh, tim10-1 inh, TIM10 inh)
CCN1/C(=C/C=C/C=C/c2sc3ccccc3[n+]2CC)Sc2ccccc21	tim23-1 inh 89, SKKanGAS inh 104, tim10-1 inh 80, TIM10 inh 81 (no result: V-ATPase pH, PfHsp90 yeast 2) | tim10-1 confirm 79 | TIM10 conf inactive | tim23-1 confirm 86
CCCC1CCC(C2=N/C(=C\c3ccc(OC)c(OC)c3)C(=O)O2)CC1 (stereo not drawn)	none
Cc1cc(N/N=C/c2ccc(Cl)cc2)nc(NCc2ccccc2)n1	tim23-1 inh 74.5, tim10-1 inh 47.7 | tim10-1 confirm 41.1 | tim23-1 confirm inactive
Cc1cc(C)cc(NC(=S)Nc2ccc(Cl)c(Cl)c2)c1	tim23-1 inh 79.5, SKKanGAS inh 70.2, tim10-1 inh 61.5, TIM10 inh 43.0 | tim10-1 confirm 55.8 | TIM10 conf 37.4 | tim23-1 confirm 74.8
